Reference: publication PMC5540273 (PLoS ONE, 2017)
Several values for one entry are separate records, joined by “and”; a condition that tells them apart may be missing. Equal values may be shown once. Read-outs that look alike come from different tables or passages of the source.

Assays:
Conditions in all cases: concentration: 1 μM, replicates: in singlicate, n = 1
[1] = system: SRPK3
[2] = system: STK16
[3] = system: STK33
[4] = system: STK35
[5] = system: STK36
[6] = system: STK39
[7] = system: SYK
[8] = system: SgK110
[9] = system: T1, TAK1
T1 construct: gene MAP3K7

[10] = system: TAOK1
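Note: KINOMEscan kinase panel screen.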

| SMILES | %Inh [1] [%] | %Inh [2] [%] | %Inh [3] [%] | %Inh [4] [%] | %Inh [5] [%] | %Inh [6] [%] | %Inh [7] [%] | %Inh [8] [%] | %Inh [9] [%] | %Inh [10] [%] | %Inh ([1]; 1 µM) | %Inh ([2]; 1 µM) | %Inh ([3]; 1 µM) | %Inh ([4]; 1 µM) | %Inh ([5]; 1 µM) | %Inh ([6]; 1 µM) | %Inh ([7]; 1 µM) | %Inh ([8]; 1 µM) | %Inh ([9]; 1 µM) | %Inh ([10]; 1 µM) |
| --- | --- | --- | --- | --- | --- | --- | --- | --- | --- | --- | --- | --- | --- | --- | --- | --- | --- | --- | --- | --- |
| Cc1nnc(-c2ccc3occ(-c4ccc(C(C)O)cc4)c3c2)o1 (stereo not drawn) | 0 | 12 | 0 | 32 | 19 | 0 | 14 | 25 | 25 | 0 |  |  |  |  |  |  |  |  |  |  |
| CC(C)(C)n1cnc2c(N)ncnc21 [SKF-97359] | 0 | 0 | 0 | 0 | 0 | 0 | 0 | 85 | 22 | 0 |  |  |  |  |  |  |  |  |  |  |
| Cc1c(Cn2c(C)nn3c(=O)cc(N4CCOC(C)C4)nc23)cccc1C(F)(F)F (stereo not drawn) [GSK2344444] | 0 | 0 | 0 | 0 | 0 | 6 | 12 | 0 | 0 | 0 |  |  |  |  |  |  |  |  |  |  |
| Cc1cn2c(=O)cc(N3CCOCC3)nc2n1Cc1cccc(Cl)c1Cl [GSK2334006] | 0 | 14 | 4 | 3 | 0 | 17 | 21 | 0 | 0 | 0 |  |  |  |  |  |  |  |  |  |  |
| CCc1nc(-c2cccc(C)c2)c(-c2ccnc(NCc3ccccc3)c2)s1 | 0 | 19 | 0 | 0 | 0 | 0 | 0 | 22 | 0 | 0 |  |  |  |  |  |  |  |  |  |  |
| CNc1ncnc2[nH]ncc12 [SKF-18355] | 10 | 0 | 0 | 0 | 0 | 9 | 22 | 0 | 0 | 0 |  |  |  |  |  |  |  |  |  |  |
| COc1ccc(Nc2nccc(N3CCC(NC(=O)Nc4cccc(C(C)=O)c4)C3)n2)cc1 (stereo not drawn) [GSK1379731] | 0 | 14 | 0 | 0 | 0 | 0 | 1 | 0 | 0 | 0 |  |  |  |  |  |  |  |  |  |  |
| O=C(Nc1cccc(-c2nn3ncccc3c2-c2ccnc(Nc3cccc(C(F)(F)F)c3)n2)c1)c1c(F)cccc1F [GSK299495] | 0 | 3 | 0 | 54 | 99 | 15 | 68 | 0 | 0 | 44 |  |  |  |  |  |  |  |  |  |  |
| Cl.Cl.Cl.Fc1ccc(-c2ncn(C3CCNCC3)c2-c2ccnc(Nc3ccccc3)n2)cc1 [SB-238039] |  |  |  |  |  |  |  |  |  |  | 11% and 26% | 5% and 0% | 0% and 12% | 2% and 0% | 97.9% and 93% | 18% and 0% | 8% and 3% | 35% and 0% | 24% and 46% | 88% and 57% |
| Cc1cccc(-c2nc(-c3ccc(S(C)(=O)=O)cc3)sc2-c2ccncc2)c1 | 10 | 19 | 0 | 3 | 30 | 15 | 25 | 2 | 3 | 0 |  |  |  |  |  |  |  |  |  |  |
| N#Cc1ccc(-c2cc(-c3c[nH]nc3-c3ccccn3)ccn2)cc1 [GW693028] | 14 | 0 | 4 | 0 | 0 | 16 | 5 | 5 | 0 | 0 |  |  |  |  |  |  |  |  |  |  |
| O=C(NCCNc1ccnc(Nc2ccc(F)cc2)n1)c1cc2ccccc2s1 [GSK1379874] | 0 | 5 | 0 | 0 | 0 | 0 | 36 | 0 | 0 | 0 |  |  |  |  |  |  |  |  |  |  |
| Cl.Oc1cccc(Nc2ccnc3cc(-c4ccncc4)ccc23)c1 [GW494601] | 0 | 26 | 41 | 0 | 0 | 1 | 82 | 0 | 41 | 0 |  |  |  |  |  |  |  |  |  |  |
| COC(=O)Nc1nc2cc(Oc3ccc(NC(=O)Nc4cc(F)ccc4F)cc3)ccc2[nH]1.Cl [GW701424] | 0 | 0 | 0 | 0 | 0 | 7 | 0 | 0 | 8 | 0 |  |  |  |  |  |  |  |  |  |  |
| O=c1cc(N2CCOCC2)nc2n(Cc3cccc(Cl)c3Cl)c(C3CC3)nn12 [GSK2358994] | 0 | 10 | 0 | 0 | 3 | 0 | 0 | 0 | 0 | 0 |  |  |  |  |  |  |  |  |  |  |
| COc1ccc(CNC(=O)NC2CCN(c3ccnc(Nc4ccc(OC)cc4)n3)C2)cc1 (stereo not drawn) [GSK1379727] | 0 | 16 | 0 | 0 | 0 | 5 | 22 | 7 | 0 | 0 |  |  |  |  |  |  |  |  |  |  |
| CCn1cnc2c(N)ncnc21 [GW345098] | 18 | 12 | 10 | 0 | 5 | 0 | 3 | 0 | 4 | 16 |  |  |  |  |  |  |  |  |  |  |

| SMILES | %Inh [1] [%] | %Inh [2] [%] | %Inh [3] [%] | %Inh [4] [%] | %Inh [5] [%] | %Inh [6] [%] | %Inh [7] [%] | %Inh [8] [%] | %Inh [9] [%] | %Inh [10] [%] | %Inh ([1]; 1 µM) | %Inh ([2]; 1 µM) | %Inh ([3]; 1 µM) | %Inh ([4]; 1 µM) | %Inh ([5]; 1 µM) | %Inh ([6]; 1 µM) | %Inh ([7]; 1 µM) | %Inh ([8]; 1 µM) | %Inh ([9]; 1 µM) | %Inh ([10]; 1 µM) |
| --- | --- | --- | --- | --- | --- | --- | --- | --- | --- | --- | --- | --- | --- | --- | --- | --- | --- | --- | --- | --- |
| O=C(c1ccc(-c2cc(-c3c[nH]nc3-c3ccccn3)ccn2)cc1)N1CCOCC1 [GW812171] | 4 | 0 | 0 | 0 | 2 | 18 | 0 | 32 | 10 | 0 |  |  |  |  |  |  |  |  |  |  |
| Cn1ccc2ncnc(Oc3ccc(NC(=O)Nc4ccncc4)c(Cl)c3)c21 | 0 | 10 | 0 | 0 | 5 | 100 | 3 | 30 | 0 | 0 |  |  |  |  |  |  |  |  |  |  |
| COCCNC(=O)c1ccc(-c2cc(C(=O)NC3CC3)cc(F)c2C)cc1 [GW868318] | 20 | 0 | 10 | 0 | 2 | 16 | 1 | 21 | 14 | 29 |  |  |  |  |  |  |  |  |  |  |
| Cc1ccc(NC(=O)c2ccnc(N3CCN(C)CC3)c2)cc1-c1ccc(C(=O)NCC2CC2)cc1 [GW775604] | 5 | 0 | 0 | 1 | 0 | 0 | 26 | 3 | 0 | 0 |  |  |  |  |  |  |  |  |  |  |
| Cc1nnc(-c2ccc(C)c(-c3ccc(C(=O)Nc4ccc(NS(C)(=O)=O)cc4)cc3)c2)o1 [GW702865] | 3 | 0 | 0 | 0 | 24 | 14 | 33 | 4 | 4 | 0 |  |  |  |  |  |  |  |  |  |  |
| CN(C1=C(c2ccccc2)C(=O)NC1=O)c1ccccc1 [SB-334860] | 0 | 14 | 0 | 3 | 0 | 5 | 32 | 0 | 18 | 0 |  |  |  |  |  |  |  |  |  |  |
| O=C(NCCCN1CCOCC1)c1cccc(Nc2nccc(Nc3ccc(Oc4ccccc4)cc3)n2)c1 [GW663929] | 0 | 64 | 10 | 34 | 33 | 23 | 0 | 0 | 19 | 0 |  |  |  |  |  |  |  |  |  |  |
| COc1ccc(S(=O)(=O)NC2CCN(c3cc(C)nc(Nc4cccc(C#N)c4)n3)CC2)cc1.O=C(O)C(F)(F)F [GSK1653539] | 0 | 3 | 0 | 0 | 0 | 17 | 0 | 0 | 0 | 0 |  |  |  |  |  |  |  |  |  |  |
| CN(C(=O)c1ccc(-c2cc(-c3c[nH]nc3-c3ccccn3)ccn2)cc1)C1CCOCC1 [GW810083] | 11 | 0 | 0 | 0 | 0 | 17 | 0 | 0 | 24 | 0 |  |  |  |  |  |  |  |  |  |  |
| NCCNS(=O)(=O)c1ccc(-c2ccnc3[nH]ccc23)cc1 [GSK977617] |  |  |  | 0 | 0 |  |  | 0 |  |  | 67% and 37% | 80% and 68% | 85% and 71% |  |  | 0% and 13% | 32% and 15% |  | 75% and 65% | 54% and 40% |
| C[C@@H](Oc1cc(-n2cnc3ccc(NC(=O)NC(C)(C)C)cc32)sc1C(N)=O)c1ccccc1Cl [GSK346294] | 0 | 22 | 0 | 0 | 0 | 0 | 34 | 0 | 0 | 0 |  |  |  |  |  |  |  |  |  |  |
| Cc1c2ccc(N(C)c3ccnc(Nc4cccc(S(N)(=O)=O)c4)n3)cc2nn1Cc1ccccc1.Cl.Cl [GW787226] | 2 | 55 | 0 | 0 | 39 | 0 | 60 | 2 | 4 | 0 |  |  |  |  |  |  |  |  |  |  |
| COc1ccc(Nc2ncc(C#N)c(Nc3ccccc3C(N)=O)n2)cc1N1CCN(C)CC1.Cl [GSK1558669] | 100 | 98.3 | 99.2 | 99.3 | 99.5 | 100 | 98.6 | 66 | 100 | 86 |  |  |  |  |  |  |  |  |  |  |
| CSc1ccc(-c2cc3ncnc(SCC(=O)O)c3s2)cc1 | 0 | 2 | 8 | 0 | 0 | 0 | 15 | 0 | 18 | 0 |  |  |  |  |  |  |  |  |  |  |
| Cl.Nc1ncnc2occ(-c3ccc(NC(=O)Nc4cc(C(F)(F)F)ccc4F)cc3)c12 [SB-707548] | 0 | 8 | 87 | 37 | 0 | 14 | 68 | 0 | 98.6 | 13 |  |  |  |  |  |  |  |  |  |  |
| CCc1ccnc(/C=C/c2n[nH]c3cc(Sc4ccccc4C(=O)NC)ccc23)c1 | 14 | 0 | 4 | 0 | 12 | 0 | 0 | 47 | 1 | 0 |  |  |  |  |  |  |  |  |  |  |
